Assay outcomes: PubChem, National Center for Advancing Translational Sciences (NCATS)
Marburg entry = qHTS for Inhibitors of binding or entry into cells for Marburg Virus | Potency, µM (highest dose often 49.2 µM), inactives show top-dose activity change, negative = inhibition, hits mostly inhibitors | 18,000 compounds, 6.5% hits | Marburg virus pseudotype entry/binding inhibition, cell-based
LASV entry inh = qHTS for Inhibitors of binding or entry into cells for Lassa Virus | Lassa virus pseudotyped entry inhibition, cell-based qHTS | Potency, µM (doses to about 49.2 µM), for the others: at the highest dose activity change, negative = inhibition, most hits filed as inhibitors | 18,000 compounds, 4.1% hits | AID 720533, 2013
An asterisk follows results filed as active; ! = not confirmed by another sample; [ ] = dose if it differs, or a comment. In the library only some 8.6% were active in any assay of this set; here they are far more common. The call rests on the fitted dose curve; tested in HEK293 cells. On the % scale 0 is the no-effect control and ±100 the full control effect; potency means the concentration at half of the fitted maximal effect.

How did CC(=O)O[C@H]1C[C@@H](O[C@@H]2[C@H](C)O[C@H](O[C@@H]3[C@H](C)O[C@H](O[C@@H]4CC[C@@]5(C)[C@@H](CC[C@]6(C)[C@]5(C)C[C@H](O)[C@]5(C)[C@@H](C7=CC(=O)OC7)CC[C@@]56O)C4)C[C@@H]3O)C[C@@H]2O)O[C@@H](C)[C@H]1O[C@H]1O[C@@H](CO)[C@@H](O)[C@@H](O)[C@@H]1O do in these assays?
Marburg entry: 0.89µM*; LASV entry inh: 0.89µM*

How did Cc1ccc2[nH]c(-c3cccc(F)c3)cc(=O)c2c1 do in these assays?
Marburg entry: inconclusive; LASV entry inh: 9%

Results for CC[C@@]1([C@@H]2O[C@@H]([C@H]3O[C@@](O)(CO)[C@H](C)C[C@@H]3C)C[C@@H]2C)CC[C@H]([C@]2(C)CC[C@]3(C[C@H](O)[C@@H](C)[C@@H]([C@@H](C)[C@@H](OC)[C@H](C)C(=O)O)O3)O2)O1 (stereo in doubt) ?
Marburg entry: 4µM*!; LASV entry inh: 2.8µM*!

How did COc1ccc(CN2CCOc3ccc(CN4CCC(Oc5cccnc5)CC4)cc3C2)c(F)c1 do in these assays?
Marburg entry: 11µM*; LASV entry inh: -8%

What do the screens show for `c1ccc2sc(C3(N4CCCC4)CCCCC3)cc2c1`?
Marburg entry: 6.3µM*; LASV entry inh: 1%

How did COCC=CC1=CC2=CC(=O)C(C)(OC(=O)c3cnc4ccccc4n3)C(=O)C2=CN1C1CC1 (centres undefined) do in these assays?
Marburg entry: 32%[8.59 µM]; LASV entry inh: 6%[8.59 µM]

Results for O=[N+]([O-])c1ccc(O)c2ncccc12 ?
Marburg entry: 16µM*; LASV entry inh: 11µM*

How did CC1CC[C@@]2(OC1)OC1CC3C4CC[C@H]5CC(O)CC[C@@]5(C)C4CC[C@]3(C)C1C2C (some centres undefined) do in these assays?
Marburg entry: -3%; LASV entry inh: -8%

Results for COC1=C[C@H](C(=O)NCCOC(C)=O)[C@@]2(C)Cc3ccccc3[C@@H]2CC1=O ?
Marburg entry: -10%[8.59 µM]; LASV entry inh: -15%[8.59 µM]

What do the screens show for `CC1(C)CC(=O)C2=C(C1)O[C@@]1(CCCCN3C(=O)c4ccccc4C3=O)Cc3cc(C#N)ccc3[C@H]2O1`?
Marburg entry: inconclusive; LASV entry inh: -5%[8.59 µM]

Results for CCCCCCCC#Cc1ccccc1C=NS(=O)c1ccc(C)cc1 (centres undefined) ?
Marburg entry: 4%[8.59 µM]; LASV entry inh: 8%[8.59 µM]

How did CC(C)(C)[C@]1(O)CCN2C[C@H]3c4ccccc4CCc4cccc(c43)[C@@H]2C1 do in these assays?
Marburg entry: 11µM*; LASV entry inh: inconclusive

Results for C#CC[C@@]1(C(=O)OC)C=C[C@@H](C)[C@H](c2ccccc2Br)N1C(=O)C(F)(F)F ?
Marburg entry: -2%[8.59 µM]; LASV entry inh: 13%[8.59 µM]

What do the screens show for `OCc1cc([C@@H](O)CNCCCCCCOCCCCc2ccccc2)ccc1O`?
Marburg entry: 13µM*; LASV entry inh: inconclusive

Results for CC(C)(C)NCC(O)CSc1nc(-c2ccc(C(N)=O)s2)cs1 (centres undefined) ?
Marburg entry: -24%; LASV entry inh: -8%

How did CC(C)=CCCC(C)=CCN1C(=O)[C@@]2(C[C@@H](C)C[C@@H](C)O2)c2ccccc21 do in these assays?
Marburg entry: -7%[8.59 µM]; LASV entry inh: -22%[8.59 µM]

Results for CCOC(=O)CCC(=O)O[C@H]1[C@H](O[C@@H]2[C@@H](C)[C@H](O[C@H]3C[C@@](C)(OC)[C@@H](O)[C@H](C)O3)[C@@H](C)C(=O)O[C@H](CC)[C@@](C)(O)[C@H](O)[C@@H](C)C(=O)[C@H](C)C[C@@]2(C)O)O[C@H](C)C[C@@H]1N(C)C ?
Marburg entry: 8%; LASV entry inh: 1%

What do the screens show for `Fc1ccc(-c2cc(-c3cn[nH]c3-c3ccccn3)ccn2)cc1`?
Marburg entry: 8%; LASV entry inh: 57%

Results for CCCCC(=O)OCC(=O)[C@]1(O)Cc2c(O)c3c(c(O)c2[C@@H](O[C@H]2C[C@H](NC(=O)C(F)(F)F)[C@H](O)[C@H](C)O2)C1)C(=O)c1c(OC)cccc1C3=O ?
Marburg entry: inconclusive; LASV entry inh: 2.8µM*

What do the screens show for `NS(=O)(=O)c1ccc(-c2ccc3c(NC(=O)C4CC4)n[nH]c3c2)cc1`?
Marburg entry: -14%; LASV entry inh: -3%

What do the screens show for `COC(=O)[C@H](C=C[C@H](C)Cc1cc(Br)cc(OCc2ccccc2)c1OC)OCc1ccccc1`?
Marburg entry: -15%[8.59 µM]; LASV entry inh: 5%[8.59 µM]

Results for CC1CCC2C(C)C(=O)OC3O[C@]4(C)CCC1[C@@]32OO4 (some centres undefined) ?
Marburg entry: -26%; LASV entry inh: -23%

What do the screens show for `CCN1C(=NCC(C)C)NC(c2cccc(F)c2)C(C(=O)OC)=C1C` (centres undefined)?
Marburg entry: -5%[8.59 µM]; LASV entry inh: 10%[8.59 µM]

What do the screens show for `NC(=NC1C2CC3CC(C2)CC1C3)Nc1ccc(I)cc1` (centres undefined)?
Marburg entry: 11µM*; LASV entry inh: 8.9µM*

What do the screens show for `CN(C)CCCc1cc(C(=O)Nc2ccc(-c3ccncc3)cc2)ccc1O`?
Marburg entry: 6.3µM*; LASV entry inh: 35µM*!

How did Nc1ncn(C2CC(O)C(CO)O2)c(=O)n1 (centres undefined) do in these assays?
Marburg entry: -6%; LASV entry inh: -12%

How did C=CCOC(=O)N[C@H](C(C(=O)OC)=C(C)NCc1ccccc1)c1cccc(OC)c1 do in these assays?
Marburg entry: -13%[8.59 µM]; LASV entry inh: 7%[8.59 µM]

How did O=C(NCCN1CCOCC1)c1cnn(-c2ncc3c(n2)-c2ccccc2CC3)c1C1CC1 do in these assays?
Marburg entry: inconclusive; LASV entry inh: -15%

How did C[C@@H](c1ccccc1)N1C(=O)[C@@H]2[C@H]3[C@H](O)[C@H](O)CC(=NNC(=O)OCc4ccccc4)[C@@H]3CC[C@H]2C1=O do in these assays?
Marburg entry: -18%[8.59 µM]; LASV entry inh: -28%[8.59 µM]

How did CC(C)NC[C@@H](O)COc1cccc2[nH]ccc12 do in these assays?
Marburg entry: 2%; LASV entry inh: 1%

How did COc1cc([C@@H]2c3cc4c(cc3[C@@H](O[C@@H]3O[C@@H]5CO[C@@H](C)O[C@H]5[C@H](O)[C@H]3O)[C@H]3COC(=O)[C@H]23)OCO4)cc(OC)c1O do in these assays?
Marburg entry: inconclusive; LASV entry inh: 1.1µM*

What do the screens show for `C=CCOC(=O)N[C@H](C(C(=O)OC)=C(C)NCc1ccccc1)c1cccc(F)c1`?
Marburg entry: inconclusive; LASV entry inh: 5%[8.59 µM]

What do the screens show for `Nc1ccn([C@@H]2O[C@H](CO)[C@@H](O)C2O)c(=O)n1` (some centres undefined)?
Marburg entry: 5µM*; LASV entry inh: 7.1µM*

Results for COC(=O)C1=C(C)N(Cc2ccccc2)C(=NCCc2c[nH]c3ccccc23)NC1c1cccc(F)c1 (centres undefined) ?
Marburg entry: -17%[8.59 µM]

How did Oc1ccc([C@H]2CNCc3c2ccc(O)c3O)cc1O do in these assays?
Marburg entry: 6.3µM*; LASV entry inh: -21%

Results for O=C(c1cccc(N2CCCC2=O)c1)N1CCC(Oc2cccc(CN3CCN(c4ccccn4)CC3)c2)CC1 ?
Marburg entry: -9%; LASV entry inh: inconclusive

What do the screens show for `O=C(CCCN1CCC(O)(c2ccc(Cl)cc2)CC1)c1ccc(F)cc1`?
Marburg entry: 13µM*; LASV entry inh: inconclusive

Results for OC[C@@H]1O[C@H](OC2[C@@H](O)[C@@H](O)C(O)O[C@@H]2CO)[C@H](O)[C@@H](O)[C@@H]1OC1O[C@H](CO)[C@@H](O)[C@H](O)[C@@H]1O (some centres undefined) ?
Marburg entry: 8%; LASV entry inh: 5%

How did COC(=O)C1=C(C)N(Cc2ccccc2)C(=NCCCCO)NC1c1cccc(F)c1 (centres undefined) do in these assays?
Marburg entry: 57%[8.59 µM]
